Source: ChEMBL document CHEMBL1157539, “Thousands of chemical starting points for antimalarial lead identification” (Nature, 2010)

Key:
Format in all cases: functional
Plasmodium falciparum [1] = assay: GSK_TCMDC: Inhibition of Plasmodium falciparum 3D7 in whole red blood cells, using parasite LDH activity as an index of growth. Test compounds present at 2uM
Plasmodium falciparum [2] = assay: GSK_TCMDC: Inhibition of Plasmodium falciparum Dd2 in whole red blood cells, using parasite LDH activity as an index of growth. Test compounds present at 2uM
HepG2 = assay: GSK_TCMDC: Percent inhibition of human HepG2 cell line. Test compounds present at 10uM.

Row | Compound | Inhibition (Plasmodium falciparum [1]) [%] | Inhibition (Plasmodium falciparum [2]) [%] | Inhibition (HepG2) [%]
1 | O=C(NC(=O)c1ccccc1O)c1ccccc1O | 97 | 79 | 0
2 | CN(Cc1ccccc1)C1CCCN(c2cc(NC(=O)c3ccc(F)cc3)ccn2)C1.O=C(O)C(F)(F)F (centres undefined) | 93 | 95 | 7
3 | CC(C)Sc1nc2c(c(=O)n1Cc1ccco1)C1(CCCCC1)Cc1ccccc1-2 | 100 | 99 | 10
4 | O=C(Nc1cccc(CN2CCCN(Cc3ccc(O)cc3)CC2)c1)c1cc2ccccc2s1.O=C(O)C(F)(F)F | 100 | 90 | 27
5 | CC(=O)c1ccc(-n2ccnc2)cc1 | 92 | 0 | 0
6 | CCOC(=O)c1cn(CC)c2cc(N3CCCCC3)c(F)cc2c1=O | 97 | 96 | 0
7 | CCOC(=O)C(=O)N1c2ccc(OCC)cc2-c2c(ssc2=S)C1(C)C | 99 | 100 | 5
8 | COc1ccc(CN2CCN(Cc3cc(Cl)ccc3O)CC2CCO)c(C)c1C (centres undefined) | 94 | 76 | 1
9 | CCN(CC)CCCC(C)N=c1cc(C=Cc2ccc([N+](=O)[O-])cc2)[nH]c2ccc(OC)cc12 (centres undefined) | 100 | 100 | 37
10 | COc1ccc(CCNCCCCCCNCCc2cccc([N+](=O)[O-])c2)cc1OC.Cl | 93 | 0 | 13
11 | CC1CCC(C[C@@H](C(=O)N[C@H](C(=O)Nc2nccs2)[C@@H](C)O)[C@H](CCC(F)(F)F)N(O)C=O)CC1 (some centres undefined) | 95 | 94 | 0
12 | CC(C)CNCc1cccc(-c2ccccc2CN(C(=O)NCCc2ccccc2)C2CCN(Cc3ccccc3)CC2)c1.O=C(O)C(F)(F)F | 89 | 82 | 42
13 | CC(=O)Nc1ccc(OCCN(Cc2ccccc2C(F)(F)F)c2ccc(C#N)c(C(F)(F)F)c2)c(Cl)c1 | 98 | 78 | 0
14 | Cc1ccc(Oc2ccccc2NC(=O)CCc2nc3ccccc3c(=O)[nH]2)cc1 | 100 | 99 | 3
15 | O=C(CCCCCNC(=O)c1ccc(O)c(-c2ccc(Cl)c(Cl)c2)c1)NCc1cccc2ccccc12 | 99 | 15 | 2
16 | COc1cc(N)c(Cl)cc1C(=O)NC1CCC(NCC2CCCCC2)CC1.Cl (centres undefined) | 90 | 85 | 18
17 | CCN(CC)CCCNc1cc[n+]([O-])c2cc3ccccc3cc12 | 100 | 3 | 13
18 | C=CCOC(=O)N1CCC(CNCc2ccc(-c3ccc(-c4nc5cc(C(F)(F)F)ccc5[nH]4)cc3)cc2)C1.O=C(O)C(F)(F)F (centres undefined) | 100 | 98 | 44
19 | CCOc1ccc2c(c1)OC(c1ccccc1)(C(F)(F)F)NC2=O (centres undefined) | 100 | 98 | 0
20 | FC(F)(F)c1cnc(Sc2nnc(-c3ccncc3)o2)c(Cl)c1 | 96 | 96 | 10
21 | COc1ccc(NC(=O)Nc2cccc(-c3cccc(-c4nc5cc(F)ccc5[nH]4)c3)c2)cc1 | 99 | 39 | 59
22 | CCNc1cc(C(=O)N[C@@H](Cc2ccccc2Cl)[C@H](O)CNC(C)CCCC(C)C)cc(N2CCCCS2(=O)=O)c1.Cl (some centres undefined) | 97 | 62 | 12
23 | O=C(Nc1cc(C(F)(F)F)cc(C(F)(F)F)c1)Nc1ccc(Cl)c(Cl)c1 | 100 | 100 | 58
24 | Cc1ccc(N)cc1-c1nc(NC2CC(C)(C)NC(C)(C)C2)nc2c1ccc(=O)n2-c1c(F)cccc1F | 98 | 1 | 0
25 | CCc1cn(C)c2c(N3CCCC3=O)cc(C(=O)N[C@@H](Cc3ccccc3)[C@H](O)CNCc3cccc(OC)c3)cc12 | 96 | 97 | 7
26 | O=C(O)C(F)(F)F.O=S(=O)(/C=C/c1ccccc1)N(Cc1ccc(-c2ccc(CNCCc3ccccn3)cc2)cc1)CC1CCCCN1 (centres undefined) | 100 | 97 | 46
27 | COc1ccc(NC(=O)Nc2ccc(C)c(-c3ccc(C(=O)Nc4ccncc4)cc3)c2)cc1 | 99 | 50 | 39
28 | O=C(/C=C/c1ccc(Cl)c(Cl)c1)NCCCCCN1CCC(NC(=O)Nc2ccc(Cl)c(Cl)c2)CC1 | 100 | 1 | 23
